Bioassay records as filed in PubChem.
Sfp inh: Sfp phosphopantetheinyl transferase inhibition; Q9F4F7; Biochemical Sfp PPTase activity, qHTS; Potency, µM, for the others: largest response in the series, negative = inhibition, most hits filed as inhibitors; actives 3.5% (n = 310,000); AID 1490;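 also: the enzyme is Sfp with the accession as filed and its product quenches rhodamine fluorescence; 0% = enzyme reaction without inhibitor and -100% = no enzyme wells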
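After 15 min at room temperature with compound, 15 nM Sfp received 5 uM rhodamine-CoA plus 12.5 uM BHQ-2-ybbR (50 mM Hepes pH 7.6, 10 mM MgCl2). Rate came from the fluorescence difference over 30 min, ex 525/em 598 nm.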
12-LOX inh: ALOX12 (human) lipoxygenase inhibition; purified 12hLO, xylenol orange hydroperoxide absorbance; AID 1671190; P18054; Potency, µM (highest dose often 108 µM), for inactives: at the highest dose activity change, negative = inhibition, most hits filed as inhibitors; actives 1.1% (n = 580,000)
Target sequence (P18054 whole entry, looked up): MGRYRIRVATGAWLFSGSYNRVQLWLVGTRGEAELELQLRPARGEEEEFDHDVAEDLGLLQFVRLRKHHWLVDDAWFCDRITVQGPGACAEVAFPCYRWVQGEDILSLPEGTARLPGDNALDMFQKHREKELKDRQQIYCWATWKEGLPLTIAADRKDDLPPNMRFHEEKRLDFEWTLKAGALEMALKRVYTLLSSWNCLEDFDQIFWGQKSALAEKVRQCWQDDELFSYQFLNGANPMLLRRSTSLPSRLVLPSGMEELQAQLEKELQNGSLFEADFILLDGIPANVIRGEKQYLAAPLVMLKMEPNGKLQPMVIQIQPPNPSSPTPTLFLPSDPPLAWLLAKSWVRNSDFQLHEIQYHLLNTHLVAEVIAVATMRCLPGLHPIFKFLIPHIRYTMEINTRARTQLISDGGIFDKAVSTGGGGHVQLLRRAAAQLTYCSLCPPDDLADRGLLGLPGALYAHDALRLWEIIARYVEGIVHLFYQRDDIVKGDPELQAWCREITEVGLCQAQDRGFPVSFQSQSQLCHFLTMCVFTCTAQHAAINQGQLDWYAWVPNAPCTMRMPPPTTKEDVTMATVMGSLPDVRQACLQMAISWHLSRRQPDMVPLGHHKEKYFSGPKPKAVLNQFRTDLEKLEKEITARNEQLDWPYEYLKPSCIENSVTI
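Purified human 12hLO at 150 nM in 25 mM Hepes, 0.01% Triton X-100, pH 7.0, preincubated 15 min at room temperature with compound. Reaction started with 40 uM arachidonic acid, 30 min at room temperature. Hydroperoxide measured by Fe-xylenol orange, 573/405 nm absorbance ratio.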
PLK1 PBD block: blocks phosphopeptide binding to human PLK1 polo-box domain. Plk1 PBD binding of FITC phosphopeptide, fluorescence polarization. Potency, µM, for inactives: max response, negative = inhibition, actives largely listed as inhibitors. actives 2.8% (n = 360,000). P53350; also: series mostly up to about 57 µM; nearly all actives have a fitted effect of over 65% in size
VDR inh: inhibitors of human vitamin D receptor. actives 0.93% (n = 400,000). VDR-SRC2-3 peptide fluorescence polarization, 2 h. AID 504847. Potency, µM, inactives show max response, negative = inhibition, hits mostly inhibitors. P11473
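Compounds are added to VDR with labelled SRC2-3 coactivator peptide and held 2 h at room temperature. Inhibition of the VDR–peptide interaction is then read as a change in fluorescence polarization.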
* hit, by the source's call; ? = inconclusive; . = not tested or not shown; [ ] = another dose, or the depositor's remark. Hits are enriched below; roughly 4.2% of the tested compounds scored in any of these assays. Calls follow the shape of the dose curve; as a rule, active = well fitted curve in the direction sought with a large enough effect; inconclusive = small, poorly fitted or top-dose-only effect, or another doubt; inactive = no such curve, though single readings can be large; an effect the other way counts as inactive or inconclusive. Unless noted, % is scaled to controls: 0 for no effect and ±100 for the full control effect; potency is read from the fitted curve at half-maximal effect.

SMILES	Sfp inh	12-LOX inh	PLK1 PBD block	VDR inh
CCc1cccc(C)c1N(C(=O)CCl)C(C)COC (configuration not stated)	13%	.	.	0%
C=CCN1C(=O)/C(=C/c2ccc3c(c2)CCCN3CCC)C(=O)NC1=S	25µM*	-40%	-73%	?
CCOc1cc2c(cc1OCC)-n1cccc1C(c1ccc(F)c(OC)c1)NC2 (configuration not stated)	-11%	0%	-3%	3%
O=C1c2ccccc2C(=O)N1SC1CCCCC1	10µM*	16µM*	1.9µM*	20µM*
CCCS(=O)(=O)N1CC[C@@H]2COCCN(C)[C@@H]2C1	.	37%	.	.
Cc1ccc(/C=C/C(=O)C2C(=O)c3ccccc3C2=O)cc1	-2%	?	?	-9%
COCCCNC(=O)c1c(NC(=O)c2ccco2)n(Cc2ccccc2)c2nc3ccccc3nc12	-10%	408%	?	45µM*
CCC(C)N1C(=O)/C(=C\c2cnc(N(C)C)nc2)C(=O)NC1=S (configuration not stated)	50µM*	?	6.7µM*	45µM*
Cc1ccc(Cl)cc1N1CCN(CCN)CC1	11%	5%	-3%	-12%
CN(C)CC(C(=O)Cc1ccccc1)c1ccccc1 (configuration not stated)	.	-12%	-9%	35µM*
CCN1CCN(c2ccc([N+](=O)[O-])c3cnccc23)CC1	.	-22%	.	.
CC(=O)O[C@@]12CO[C@@H]1C[C@H](O)[C@@]1(C)C(=O)[C@H](O)C3=C(C)[C@@H](OC(=O)[C@H](O)[C@@H](NC(=O)c4ccccc4)c4ccccc4)C[C@@](O)([C@@H](OC(=O)c4ccccc4)C12)C3(C)C (some centres not stated)	11µM*	65%	-6%	-13%
Cc1nc2ccc(Nc3nc4cc(S(=O)(=O)N5CCOCC5)ccc4o3)cc2s1	?	?	4.7µM*	-13%
CCOC(=O)CC(NC(=O)C(Cc1ccc(N(CCCl)CCCl)cc1)NC(C)=O)C(=O)OCC (configuration not stated)	79µM*	?	6µM*	?
CCn1c(O)c(C=NCc2ccccc2)c(=O)[nH]c1=S	5%	-25%	5%	-1%
O[N+]1=CC=CCC1=S.On1ccccc1=S.[Zn]	-100%	.	.	45µM*
CCOC(=O)[C@]12Cc3cc(Cl)ccc3[C@H]1N(C)C(=O)c1cc(OC)ccc12	.	?	11µM*	.
COc1ccc(OC)c(-n2c(O)c(C=Nc3c(C)n(C)n(-c4ccccc4)c3=O)c(=O)[nH]c2=S)c1	45µM*	?	-26%	5%
CCCCOc1ccc(C(C)=O)cc1Cc1c(O)[nH]c(=S)[nH]c1=O	?	13%	?	?
Cc1cc(N2CCCC2)ccc1C=C(C#N)C#N	12%	14%	?	?
O=C1NC(=O)N(c2ccc3c(c2)OCO3)C(=O)/C1=C/c1ccsc1	40µM*	?	7.5µM*	?
CC(C)OCCCNC(=O)c1c(N)n(Cc2cccs2)c2nc3ccccc3nc12	?	33%	-9%	-5%
O=C1NC(=O)C(CCc2ccncc2)(CCc2ccncc2)C(=O)N1Cc1ccc(F)cc1	2%	-5%	?	6%
Cn1nc(C2CCCC2)cc1[C@H]1CN2CC[C@H]1C[C@@H]2CNC(=O)Nc1ccccc1	.	60%[176 µM]	.	.
CSc1ncc(/C=C2/C(=O)NC(=O)N(C3CCCCC3)C2=O)cn1	40µM*	?	11µM*	20µM*
SMILES	Sfp inh	12-LOX inh	PLK1 PBD block	VDR inh
CN1CCN(Cc2cc(=O)n3ccsc3n2)CC1	-11%	0%	0%	-11%
CC(=O)C1CCC2C3CCC4=CC(=O)CC[C@@]4(C)C3CC[C@]12C (some centres not stated)	-15%	.	.	45µM*
O=Cc1cn(Cc2cccc(F)c2)c2ccccc12	-2%	29%	-1%	-1%
COC(=O)C1=C(c2ccc(OCc3ccccc3)cc2)C[C@@H]2CC[C@H]1N2C(=O)NCc1ccc(C(C)(C)C)cc1	.	3%	-5%	.
Cc1cc(OCC(=O)N2CCN(CC(=O)N3CCOCC3)CC2)c(C(C)C)cc1Cl	.	181%	-14%	-3%
CC(C)c1ccc(C(c2c(O)c3ccccc3oc2=O)c2c(O)c3ccccc3oc2=O)cc1	.	7.1µM*	21µM*	.
Cn1cc(/C=C2\C(=O)NC(=O)N(c3ccccc3)C2=O)c2ccccc21	-15%	52%	-13%	27%
O=c1c2ccccc2nc(/C=C\c2ccccc2[N+](=O)[O-])n1-c1ccccc1O	3%	-3%	2%	-4%
CSCCC(c1nnnn1C1CCCCC1)N1CCC(n2c(=O)[nH]c3ccccc32)CC1 (configuration not stated)	.	4%	-4%	.
Cc1c(O)c(=O)ccn1C	56µM*	.	-3%	-10%
C[C@@H]([C@@H](O)c1ccccc1)N(C)C(=O)Cc1ccccc1	.	12%	-4%	4%
CN(C)c1cccc(CN2CCN(c3ccccc3)CC2)c1	.	-29%	0%	.
Cc1cccc([C@H]2C[C@@H](O)[C@@H](O)[C@@H]2NCC(C)C)c1	.	21%[176 µM]	.	.
CCOc1cc(C=C2C(=O)NC(=O)NC2=O)ccc1OS(=O)(=O)c1ccccc1	50µM*	.	3.4µM*	79µM*
CCOc1cc(C=C2C(=O)NC(=O)NC2=O)ccc1OCC(=O)N1CCOCC1	?	-29%	?	?
CCNc1cc(N2CCN(C)CC2)ccc1[N+](=O)[O-]	?	0%	3%	1%
Cc1ccc(OCC(=O)N2CCN(Cc3ccc(=O)n(C)c3)CC2)cc1	.	0%	.	.
CN1C[C@H](C(=O)N[C@]2(C)O[C@@]3(O)[C@@H]4CCCN4C(=O)[C@H](Cc4ccccc4)N3C2=O)C=C2c3cccc4[nH]cc(c34)C[C@H]21	-17%	.	.	14µM*
COc1cccc(CCNCc2ccc(SC)cc2)c1	-19%	?	-7%	-13%
COP(=O)(CC(=O)O)c1ccccc1 (configuration not stated)	-13%	-20%	0%	8%
CC(C)N(C(=O)CCl)c1ccccc1	3%	-16%	-9%	-2%
CCN(CC)C(=O)Cn1cc(/C=C2\C(=O)NC(=O)N(c3ccccc3F)C2=O)c2ccccc21	?	?	4.7µM*	79µM*
COc1cc2c(cc1/C=C/[N+](=O)[O-])OCO2	-21%	1%	?	25µM*
